Compound activity from PubChem BioAssay.
TrxR1 substrate = qHTS Assay for Substrates of Mammalian Selenoprotein Thioredoxin Reductase 1 (TrxR1): qHTS; purified TrxR1 substrate turnover, NADPH consumption readout; Potency, µM (top dose mostly 114 µM); actives 0.01% (n = 390,000); further: nearly all actives have a fitted effect of over 50% in size
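Rat TrxR1, dispensed at 90 nM, was prereduced with 400 uM NADPH (final) for 5 min at ~22 deg C, then incubated with compound 15 min before 400 uM selenite. A first-read NADPH fluorescence drop versus no-compound background flagged substrates.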
GLP1R cytotox = qHTS of GLP-1 Receptor Inverse Agonists: Cytotox Screen; HEK293 cAMP-luciferase reporter cells, luminescence, 24 h; Potency, µM (doses to about 38.3 µM), usual class: inhibitors; actives 0.13% (n = 410,000); AID 624418, 2012;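 further: loss of luciferase light is scored as toxicity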
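Seeding density was 200 cells/uL; after overnight-length (12 h) culture, 23 nL compounds went on for 24 h at 37 °C. Readout used a luciferase detection reagent, luminescence taken after 12 min at room temperature.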
GLP-1R agonist = qHTS of GLP-1 Receptor Agonists | Glucagon-like peptide 1 receptor (Homo sapiens), P43220 | HEK293 GLP-1R CRE-luciferase, luminescence, 4-6 h; cells express a hypersensitive GLP-1R form | Potency, µM (doses to about 45.6 µM), actives largely listed as activators | actives 0.007% (n = 380,000) | AID 624172, 2012
rTrxR1 inhibitor = qHTS Assay for Inhibitors of Mammalian Selenoprotein Thioredoxin Reductase 1 (TrxR1): qHTS; Thioredoxin reductase 1, cytoplasmic (Rattus norvegicus), O89049; recombinant rTrxR1, NADPH fluorescence consumption, selenite substrate; Potency, µM (series often up to 114 µM), most hits filed as inhibitors; actives 1% (n = 390,000); AID 588453, 2011; further: nearly all actives have a fitted effect of over 65% in size
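Rat TrxR1 (90 nM in the dispensed reagent) was pre-reduced with 400 uM NADPH for 5 min at room temperature, then incubated with compound for 15 min. After 400 uM selenite was added, NADPH fluorescence (Ex 340/Em 450 nm) was followed for 8 min.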
GLP1R inv ag = qHTS of GLP-1 Receptor Inverse Agonists (Inhibition Mode); actives 1.6% (n = 410,000); HEK293 GLP-1R CRE-luciferase, luminescence, 24 h; GLP-1R form is constitutively active; AID 624417, 2012; Glucagon-like peptide 1 receptor (Homo sapiens), P43220; Potency, µM (highest dose often 38.3 µM), actives largely listed as inhibitors; further: nearly all actives have a fitted effect of over 55% in size
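Inverse agonism was detected as reduced cAMP-driven luciferase luminescence after 24 h compound treatment. The cells were HEK293 clones expressing constitutively active human GLP-1R with the reporter. Reporter-only and GPR119 cell lines served as counterscreen controls.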
mIDH1 inhibitor = qHTS for Inhibitors of mutant isocitrate dehydrogenase 1 (IDH1): qHTS. Potency, µM (series often up to 76.6 µM), usual class: inhibitors. Isocitrate dehydrogenase [NADP] cytoplasmic (Homo sapiens), O75874. IDH1-R132H enzyme, NADPH consumption, diaphorase/resazurin fluorescence. AID 602179, 2012. actives 0.093% (n = 390,000); further: nearly all actives have a fitted effect of over 65% in size
Target sequence (O75874 whole entry R132H, stated change not applied): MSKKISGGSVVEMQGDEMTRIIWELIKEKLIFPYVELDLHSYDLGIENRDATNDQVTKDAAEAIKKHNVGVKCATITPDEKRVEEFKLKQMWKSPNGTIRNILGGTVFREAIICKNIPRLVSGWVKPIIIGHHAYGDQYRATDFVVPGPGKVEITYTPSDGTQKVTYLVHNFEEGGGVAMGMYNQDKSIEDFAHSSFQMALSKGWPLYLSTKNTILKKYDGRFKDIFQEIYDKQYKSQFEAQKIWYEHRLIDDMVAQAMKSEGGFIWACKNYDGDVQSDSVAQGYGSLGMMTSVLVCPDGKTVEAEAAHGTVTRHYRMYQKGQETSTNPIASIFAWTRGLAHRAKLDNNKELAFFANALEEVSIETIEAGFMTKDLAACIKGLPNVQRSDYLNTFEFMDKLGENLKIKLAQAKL
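IDH1-R132H (0.5 ug/mL dispensed) in pH 7.5 Tris buffer was preincubated 30 min with compound, then given a substrate mix of 0.016 mM NADPH and 2 mM alpha-KG for 80 min at room temperature; remaining NADPH was read by diaphorase/resazurin fluorescence.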
Of the large screens only hits and unclear results are named; the others gave an inactive call. An excerpt weighted towards active compounds, which were near 2.7% of everything screened. The call rests on the fitted dose curve; in most records, active means well fitted curve in the direction sought with a large enough effect; inconclusive means small, poorly fitted or top-dose-only effect, or another doubt; inactive means no such curve, though single readings can be large; an effect the other way counts as inactive or inconclusive.

Cc1cc2c(cc1S(=O)(=O)N(C)CC(=O)Nc1cccc(C#N)c1)OCC(=O)N2	none (no result: GLP-1R agonist)
CCOC(=O)/C=C/C(=O)OCC(=O)Nc1ccc(OC)c(Cl)c1	GLP1R cytotox inconclusive, rTrxR1 inhibitor 15.8µM
COc1ccc(-c2nc(CSCC(=O)N3CCN(c4cccc(C)c4C)CC3)c(C)o2)cc1OC	GLP1R inv ag 10µM (no result: GLP-1R agonist)
Fc1ccc2cnc(-c3ccccc3)c(-c3cc(C(F)(F)F)cc(C(F)(F)F)c3)c2c1	GLP1R inv ag 4.47µM
CN(c1ccccc1)S(=O)(=O)c1cccc(NC(=O)CSc2ncc(C(F)(F)F)cc2Cl)c1	GLP1R inv ag 10µM
Cc1ccc(-c2nc(C)c(C(=O)O)s2)cc1	GLP1R inv ag 10µM
CCc1ccc(NS(=O)(=O)c2ccc(-c3cc(C)no3)cc2)cc1	GLP1R inv ag inconclusive (no result: GLP-1R agonist)
CCCC1=Nc2cc(C(=O)NCC(C)c3ccccc3)ccc2Sc2ccccc21 (stereo unspecified)	GLP1R cytotox inconclusive, GLP1R inv ag 3.16µM
Cc1ccccc1CSc1nc2c([nH]c3ccccc32)c(=O)n1-c1ccccc1	none (no result: GLP-1R agonist)
C/C=C\C=C/C(=O)Nc1cccc(C2=NOC3(C2)C[C@@H](C(N)=O)N(C(=O)/C=C/C=C\C)C3)c1 (stereo partly specified)	rTrxR1 inhibitor 7.1µM
Cc1ccc(/C=C/C(=O)c2cc(Br)ccc2OC(=O)c2ccco2)cc1	GLP1R inv ag inconclusive
Cc1ccc(C)c(SCC(=O)NCC(c2ccco2)N2CCCCC2)c1 (stereo unspecified)	GLP1R inv ag 11.2µM
Cc1cccc(NC(=O)CSc2nc3ccccc3c3nc(CCc4c(C)n[nH]c4C)nn23)c1	GLP1R cytotox 5.01µM, GLP1R inv ag inconclusive
CN(C(=O)CSc1nc2ccc(NC(=O)c3ccc(F)cc3)cc2s1)c1ccccc1	GLP1R inv ag inconclusive (no result: GLP-1R agonist)
CCN1C(C(=O)c2ccccc2)=C(OC(=O)COc2ccc(C)cc2)c2ccccc2S1(=O)=O	rTrxR1 inhibitor 20µM, GLP1R inv ag inconclusive (no result: GLP-1R agonist)
COc1cccc(NC(=O)NCc2ccccc2F)c1	none
COc1ccc(C(=O)Nc2cc3c(cc2N2CCCCC2)n(C)c(=O)n3C)cc1OC	mIDH1 inhibitor 46µM
Cc1ccc(-n2ncc(C(=O)Nc3c(Cl)cccc3Cl)c2C2CCNCC2)cc1	GLP1R cytotox inconclusive, GLP1R inv ag inconclusive (no result: GLP-1R agonist)
COP(=O)(OC)c1ccc(NCc2cc(O)ccc2O)cc1	rTrxR1 inhibitor 79µM
CCOC(=O)C(Cc1nc(OCc2ccccc2)cc(OCc2ccccc2)n1)=NO	GLP1R inv ag inconclusive
O=C(COC(=O)c1cc(Cl)ccc1[N+](=O)[O-])NC1CC1	none
CC(=O)OCC(NC(=O)C(Cc1ccccc1)NC(=O)OC(C)(C)C)C1OC(n2cc(C)c(=O)[nH]c2=O)C(OC(C)=O)C1OC(C)=O (stereo unspecified)	none (no result: GLP1R cytotox, GLP-1R agonist, GLP1R inv ag, mIDH1 inhibitor)
COc1ccc(CCNC(=O)C2CC2)cc1OC	none
Cc1ccc2nc(SC(Cc3cc(Cl)ccc3Cl)C(=O)O)[nH]c2c1 (stereo unspecified)	none (no result: GLP-1R agonist)
COc1cc2ccccc2cc1C(=O)Nc1cccc(-c2nc3cc(C)c(C)cc3o2)c1C	none (no result: GLP-1R agonist)
C=CCOc1cccc(/C=C2\C(=O)N(Cc3ccc(C)cc3)C(C)=C2C(=O)OC)c1	GLP1R inv ag 4.5µM
Fc1ccccc1N1CCN(c2cnc3ccccc3n2)CC1	GLP1R inv ag 10µM
Cn1c(-c2c(N)n(C3CCCC3)c3nc4ccccc4nc23)nc2ccccc21	GLP1R inv ag 4µM
O=C(CSc1nc2scc(-c3ccco3)c2c(=O)n1-c1ccccc1)N1CCOCC1	none
CCC(=O)NCC(c1cccs1)N1CCOCC1 (stereo unspecified)	none
